Experimental data as given in PubChem BioAssay AID1259313 (Sanford-Burnham Center for Chemical Genomics, 2017).
Among all 340,000 compounds or so, about 8,500 (2.5%) were called active.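 The calls were made as follows: active = melting temperature shift of at least 10% of the positive control shift, at one fixed dose; inactive = the rest.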 Shown is part of a subset that was picked to be rich in actives.

These compounds were tested on Glutamate receptor ionotropic, NMDA 3A (GRIN3A) ligand-binding domain (assay: binders of NR3A ligand-binding domain, primary screen, biophysical, differential scanning fluorimetry, uHTS (AID 1259313)). Details: NR3A LBD differential scanning fluorimetry, at 25 µM, stronger effect = higher value, 0% = protein alone, 100% = glycine-bound protein.

Compound	Tm shift relative to glycine control
O=C(Nc1cccnc1Cl)c1cc(-c2cccc(Cl)c2)on1	-2.35% (inactive)
c1ccc(-c2ccc3c(c2)NC(C2Nc4cc(-c5ccccc5)ccc4O2)O3)cc1 (configuration not stated)	0.36% (inactive)
CCC1CCCCN1CCNS(=O)(=O)c1ccc2c(c1)CCN2C(C)=O (configuration not stated)	-1.49% (inactive)
Cc1cc(C)nc(/N=C2\NC(=O)CC(C(=O)O)N2c2ccc(Cl)cc2Cl)n1 (configuration not stated)	-1.26% (inactive)
Cc1ccc(-c2cc(C(=O)N/N=C/C=C/c3ccccc3)n[nH]2)o1	19.9% (active)
C#CCOCCOCCOCCNc1nc(N2CCN(C(=O)CCCCCCCCCCNC(=O)Cn3cc(CCCCCN)nn3)CC2)nc(N2CCN(C(=O)CCCCCCCCCCNC(=O)[C@H](CO)n3cc(CCCSC)nn3)CC2)n1	14.2% (active)
CCCCC/C=C/C1=CC(=O)C[C@H](c2ccc(Cl)cc2)C1	-2.27% (inactive)
O=C1C2N=NN(CC(=O)N3N=C(c4cccc5ccccc45)CC3c3ccccc3)C2C(=O)N1c1ccccc1 (configuration not stated)	-0.6% (inactive)
Cc1cccc(N2C(=O)c3ccc(C(=O)Nc4cccc(C(=O)O)c4)cc3C2=O)c1	11.6% (active)
O=C(Nc1cccc(-c2nc3ccccc3[nH]2)c1)c1ccc(C(=O)Nc2cccc(-c3nc4ccccc4[nH]3)c2)cc1	27.9% (active)
Nc1cc2c(cc1Br)-c1ccc(F)cc1C2=O	-2.14% (inactive)
Cc1ccc(OCC(=O)N2CCN(C(=O)c3cccnc3)CC2)cc1	-1.15% (inactive)
Cc1ccc(C)c(OCc2cc(C(=O)N3CCN(c4cnccn4)CC3)no2)c1	4% (inactive)
CSc1nc(N(C)NC(=O)c2cccc(C)c2)c2ccccc2n1	3.17% (inactive)
Clc1ccc2nc(CSc3ccccc3)cn2c1	0.36% (inactive)
COc1cc(Br)c(-c2sc(Nc3ccccc3)n[n+]2-c2ccccc2)cc1OC	-12% (inactive)

Compound	Tm shift relative to glycine control
CC(C)c1cc(NCc2ccccn2)n2c(nc3ccccc32)c1C#N	1.69% (inactive)
CC(=O)Nc1cccc(-c2csc(Nc3cccc(C)n3)n2)c1	11.8% (active)
CCOc1ccc2nc(Nc3nc4ccc(NC(C)=O)cc4s3)sc2c1	25.2% (active)
Cc1ccc(NC(=O)CC2C(=O)N(Cc3ccccc3)C(=S)N2NC(=O)c2cccc(F)c2)c(C)c1 (configuration not stated)	19.1% (active)
Cc1nc2ccc(NC(=S)N3CCC(C)CC3)cc2nc1C	-0.26% (inactive)
Cc1cccc(C(=O)Nc2ccccc2C(=O)NCc2cccnc2)c1	-0.85% (inactive)
COc1ccc(C)cc1Nc1n[n+](-c2ccccc2)c(-c2cccc(Cl)c2Cl)s1	4.85% (inactive)
COc1cccc(NC(=O)CN(C)C(=O)/C=C/c2cc(OC)ccc2OC)c1	-3.12% (inactive)
O=C(N/N=C/c1sc(N2CCCCC2)nc1-c1cccs1)c1cccnc1	-0.4% (inactive)
CCC1([N+](=O)[O-])COC(c2ccc(C)cc2)OC1 (configuration not stated)	-10.1% (inactive)
CCN1C(=O)[C@H]2[C@@H](c3ccc(SC4CCCCC4)c(OC)c3)N[C@@](Cc3ccccc3)(C(=O)OC)[C@H]2C1=O	15.5% (active)
Cc1ccc(C(=O)c2ccc(N3CCN(C)CC3)c([N+](=O)[O-])c2)cc1	-4.39% (inactive)
CCOC(=O)N1CCN(C(=O)CSc2nnc(-c3c[nH]c4ccccc34)n2CCOC)CC1	0.55% (inactive)
O=C(Cn1c(-c2cscn2)nc2ccccc21)Nc1ccc(Cl)cc1	-2.29% (inactive)
O=C(Nc1ccc(S(=O)(=O)Nc2nccs2)cc1)c1cccc(S(=O)(=O)N2CCOCC2)c1	-7.34% (inactive)
c1ccc(-c2cc(N3CCCCC3)c3ccccc3n2)cc1	0.96% (inactive)
